# Reference: ChEMBL document CHEMBL3988442, “University of Dundee, Small-Polar-MMV Screening Library” (2021)
# For some assays here: Entries with a potency or affinity are not part of this list.
# How the values were obtained:
# Set-up in all cases: scale not given: direction of the effect not stated beside the values
# [1] = target: Protein translocase subunit SecA (Escherichia coli (strain K12)) (UniProt P10408); experiment: Assay to Identify E. coli SecA ATPase Inhibitors; assay type: functional; conditions: 30 µM
# Chain of Protein translocase subunit SecA (Escherichia coli (strain K12)) (P10408 whole entry): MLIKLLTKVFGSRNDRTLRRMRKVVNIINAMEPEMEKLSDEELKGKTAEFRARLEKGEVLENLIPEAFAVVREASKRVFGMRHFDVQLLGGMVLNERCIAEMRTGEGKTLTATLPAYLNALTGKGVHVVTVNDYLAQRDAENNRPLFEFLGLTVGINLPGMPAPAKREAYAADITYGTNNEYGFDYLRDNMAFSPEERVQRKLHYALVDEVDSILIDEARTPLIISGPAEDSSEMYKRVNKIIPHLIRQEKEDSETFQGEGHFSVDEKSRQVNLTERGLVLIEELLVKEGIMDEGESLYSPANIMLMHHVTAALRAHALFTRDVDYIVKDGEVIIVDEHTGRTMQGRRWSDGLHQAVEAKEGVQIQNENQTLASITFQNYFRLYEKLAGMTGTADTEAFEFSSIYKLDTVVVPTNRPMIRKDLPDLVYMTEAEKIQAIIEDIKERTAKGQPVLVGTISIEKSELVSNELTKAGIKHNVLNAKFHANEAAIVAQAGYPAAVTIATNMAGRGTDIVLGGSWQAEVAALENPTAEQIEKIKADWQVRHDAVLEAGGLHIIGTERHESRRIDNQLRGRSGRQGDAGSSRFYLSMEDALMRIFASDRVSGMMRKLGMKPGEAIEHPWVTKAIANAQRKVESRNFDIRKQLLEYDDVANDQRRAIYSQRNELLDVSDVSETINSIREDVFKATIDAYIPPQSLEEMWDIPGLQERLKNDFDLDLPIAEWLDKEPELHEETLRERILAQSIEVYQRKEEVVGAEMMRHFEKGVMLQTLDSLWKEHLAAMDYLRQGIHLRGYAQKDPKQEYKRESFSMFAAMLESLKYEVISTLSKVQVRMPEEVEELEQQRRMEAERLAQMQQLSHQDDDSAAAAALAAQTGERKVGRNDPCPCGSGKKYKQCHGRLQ
# [2] = target: T1, Ubiquitin-activating enzyme e1, putative (Leishmania donovani (strain BPK282A1)) (UniProt E9BSI1); experiment: Leishmania donovani Ubiquitin Activating Enzyme (LdE1); assay type: functional; conditions: 30 µM
# T1 sequence (whole entry): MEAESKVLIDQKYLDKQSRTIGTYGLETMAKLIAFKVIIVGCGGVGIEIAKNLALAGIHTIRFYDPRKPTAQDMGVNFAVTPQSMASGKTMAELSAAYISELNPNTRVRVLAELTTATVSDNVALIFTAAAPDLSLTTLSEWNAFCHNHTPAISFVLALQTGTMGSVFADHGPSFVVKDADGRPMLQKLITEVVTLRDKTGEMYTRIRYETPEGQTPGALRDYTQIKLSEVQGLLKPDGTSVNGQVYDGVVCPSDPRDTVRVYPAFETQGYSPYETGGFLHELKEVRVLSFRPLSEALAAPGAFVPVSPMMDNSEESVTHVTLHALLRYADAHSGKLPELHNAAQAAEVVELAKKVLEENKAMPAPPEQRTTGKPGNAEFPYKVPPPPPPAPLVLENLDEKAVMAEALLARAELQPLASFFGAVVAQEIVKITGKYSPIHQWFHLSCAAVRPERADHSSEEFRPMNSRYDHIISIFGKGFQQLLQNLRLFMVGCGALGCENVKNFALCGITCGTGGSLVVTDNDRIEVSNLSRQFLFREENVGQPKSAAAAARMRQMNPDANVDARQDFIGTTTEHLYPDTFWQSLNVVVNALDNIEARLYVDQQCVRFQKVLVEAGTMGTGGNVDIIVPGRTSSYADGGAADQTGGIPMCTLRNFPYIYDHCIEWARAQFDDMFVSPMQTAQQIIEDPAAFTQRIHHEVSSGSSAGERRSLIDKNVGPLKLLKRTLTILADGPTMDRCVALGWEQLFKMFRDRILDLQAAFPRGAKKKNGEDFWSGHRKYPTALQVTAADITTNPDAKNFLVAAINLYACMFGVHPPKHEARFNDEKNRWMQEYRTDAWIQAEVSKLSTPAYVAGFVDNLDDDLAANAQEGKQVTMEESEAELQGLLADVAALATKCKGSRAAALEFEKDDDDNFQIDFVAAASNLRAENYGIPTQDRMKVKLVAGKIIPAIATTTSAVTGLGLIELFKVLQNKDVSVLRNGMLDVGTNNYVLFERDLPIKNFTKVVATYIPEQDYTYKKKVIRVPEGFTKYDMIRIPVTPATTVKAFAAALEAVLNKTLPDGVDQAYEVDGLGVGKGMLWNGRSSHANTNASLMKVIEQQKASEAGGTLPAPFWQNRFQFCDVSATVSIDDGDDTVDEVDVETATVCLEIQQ
# [3] = target: AMP-activated protein kinase, AMPK (Homo sapiens) (UniProt P54646+O43741+P54619+Q9UGJ0+Q9Y478+Q13131+Q9UGI9); experiment: AMP-dependent Kinase enzyme assay. An in vitro enzyme assay that detects ADP turnover that is directly proportional to AMPK activity. This uses naive AMPK that is activated during the assay with MK-8722; assay type: functional; conditions: 30 µM
# [4] = target: Sialic acid-binding Ig-like lectin 9 (Homo sapiens) (UniProt Q9Y336); experiment: Hs-Siglec9 ALPHAscreen SOP 20170721; conditions: 10 µM
# Chain of Sialic acid-binding Ig-like lectin 9 (Homo sapiens) (Q9Y336 whole entry): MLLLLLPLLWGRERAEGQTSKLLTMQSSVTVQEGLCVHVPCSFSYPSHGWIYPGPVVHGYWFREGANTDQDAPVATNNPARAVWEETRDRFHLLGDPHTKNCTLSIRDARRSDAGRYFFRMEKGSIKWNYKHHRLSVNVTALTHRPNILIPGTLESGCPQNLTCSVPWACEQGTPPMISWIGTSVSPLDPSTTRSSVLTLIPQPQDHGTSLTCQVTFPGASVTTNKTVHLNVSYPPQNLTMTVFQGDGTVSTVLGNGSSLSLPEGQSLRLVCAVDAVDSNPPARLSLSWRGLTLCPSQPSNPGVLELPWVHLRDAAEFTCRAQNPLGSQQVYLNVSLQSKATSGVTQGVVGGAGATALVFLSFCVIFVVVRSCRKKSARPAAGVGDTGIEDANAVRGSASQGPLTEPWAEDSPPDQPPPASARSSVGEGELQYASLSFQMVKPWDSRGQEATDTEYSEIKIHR
# Trypanosoma cruzi = experiment: Trypanosoma cruzi phosphomannomutase and mannose-1-phosphate guanylyltransferase assay; assay type: functional; conditions: 10 µM
# [5] = target: T2, Arginase-2, mitochondrial (Homo sapiens) (UniProt P78540); experiment: in vitro enzyme assay to detect the production of urea directly proportional to the activity of Arginase II; assay type: functional; conditions: 33.3 µM; also: in the data most compounds retested in dose-response had high values
# T2 sequence (whole entry): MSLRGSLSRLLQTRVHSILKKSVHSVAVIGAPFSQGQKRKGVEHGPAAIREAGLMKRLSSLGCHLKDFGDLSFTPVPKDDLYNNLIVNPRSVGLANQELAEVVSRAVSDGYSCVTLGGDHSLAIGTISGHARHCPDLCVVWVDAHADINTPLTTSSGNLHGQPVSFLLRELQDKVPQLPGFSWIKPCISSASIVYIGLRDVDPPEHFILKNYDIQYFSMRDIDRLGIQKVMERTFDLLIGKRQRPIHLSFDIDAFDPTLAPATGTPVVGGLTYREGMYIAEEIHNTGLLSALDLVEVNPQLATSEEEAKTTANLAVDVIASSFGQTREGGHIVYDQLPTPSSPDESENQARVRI
# [6] = target: T3, Proteasome subunit beta (Trypanosoma cruzi) (UniProt O96673); experiment: Trypanosoma cruzi proteasome chymotrypsin-like activity (TcProtChymo) assay.; also: in the data most compounds retested in dose-response had high values; assay type: functional; conditions: 9.37 µM
# T3 sequence (whole entry): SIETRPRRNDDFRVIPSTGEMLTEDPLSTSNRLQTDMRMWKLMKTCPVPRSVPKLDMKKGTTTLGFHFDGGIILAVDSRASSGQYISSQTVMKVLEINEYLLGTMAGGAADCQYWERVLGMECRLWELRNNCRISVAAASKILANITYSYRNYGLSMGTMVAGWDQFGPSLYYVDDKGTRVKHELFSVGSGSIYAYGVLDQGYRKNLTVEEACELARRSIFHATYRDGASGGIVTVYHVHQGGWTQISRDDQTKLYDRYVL
# Homo sapiens = species: Homo sapiens; experiment: To identify inhibition of the IFN signalling (Jak-Stat) pathway via expression of an eGFP reporter gene under the control of an IFN-stimulated response element (ISRE) containing MxA promoter.; assay type: functional; conditions: 30 µM
# [7] = target: T4, Tyrosyl-tRNA synthetase, putative (Trypanosoma cruzi (strain CL Brener)) (UniProt Q4DSP6); experiment: Trypanosoma cruzi tyrosyl tRNA synthetase (TcYRS) _High Tyrosine SOP; assay type: functional; conditions: 30 µM; also: in the data most compounds retested in dose-response had high values
# T4 sequence (whole entry): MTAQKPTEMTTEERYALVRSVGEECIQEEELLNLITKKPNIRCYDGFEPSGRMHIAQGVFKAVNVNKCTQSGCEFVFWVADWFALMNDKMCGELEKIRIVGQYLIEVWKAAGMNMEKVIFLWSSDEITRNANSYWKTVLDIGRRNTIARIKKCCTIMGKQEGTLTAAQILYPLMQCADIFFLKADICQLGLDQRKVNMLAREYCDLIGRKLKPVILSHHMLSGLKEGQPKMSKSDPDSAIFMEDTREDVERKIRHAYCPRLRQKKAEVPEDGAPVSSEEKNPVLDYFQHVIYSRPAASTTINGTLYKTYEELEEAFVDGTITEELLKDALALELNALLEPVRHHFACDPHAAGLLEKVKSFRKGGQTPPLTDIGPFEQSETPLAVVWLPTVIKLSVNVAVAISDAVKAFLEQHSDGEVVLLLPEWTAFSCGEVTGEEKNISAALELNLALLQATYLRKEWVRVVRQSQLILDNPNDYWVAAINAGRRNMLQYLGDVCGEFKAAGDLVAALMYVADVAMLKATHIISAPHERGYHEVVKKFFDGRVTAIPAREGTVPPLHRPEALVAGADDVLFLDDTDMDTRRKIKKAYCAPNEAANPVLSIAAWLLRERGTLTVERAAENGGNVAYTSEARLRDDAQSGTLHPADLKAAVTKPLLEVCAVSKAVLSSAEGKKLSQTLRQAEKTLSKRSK
# [8] = target: T4, Tyrosyl-tRNA synthetase, putative (Trypanosoma cruzi (strain CL Brener)); experiment: Trypanosoma cruzi tyrosyl tRNA synthetase (TcYRS) SOP; assay type: functional; conditions: 30 µM
# [9] = target: Chromo domain-containing protein 1 (Saccharomyces cerevisiae (strain ATCC 204508 / S288c) (Baker's yeast)) (UniProt P32657); experiment: ScCHD-1 Enzyme Inhibition Assay; assay type: functional; conditions: 30 µM; also: in the data most compounds retested in dose-response had high values
# Chain of Chromo domain-containing protein 1 (Saccharomyces cerevisiae (strain ATCC 204508 / S288c) (Baker's yeast)) (P32657 whole entry, the tested form may be a part): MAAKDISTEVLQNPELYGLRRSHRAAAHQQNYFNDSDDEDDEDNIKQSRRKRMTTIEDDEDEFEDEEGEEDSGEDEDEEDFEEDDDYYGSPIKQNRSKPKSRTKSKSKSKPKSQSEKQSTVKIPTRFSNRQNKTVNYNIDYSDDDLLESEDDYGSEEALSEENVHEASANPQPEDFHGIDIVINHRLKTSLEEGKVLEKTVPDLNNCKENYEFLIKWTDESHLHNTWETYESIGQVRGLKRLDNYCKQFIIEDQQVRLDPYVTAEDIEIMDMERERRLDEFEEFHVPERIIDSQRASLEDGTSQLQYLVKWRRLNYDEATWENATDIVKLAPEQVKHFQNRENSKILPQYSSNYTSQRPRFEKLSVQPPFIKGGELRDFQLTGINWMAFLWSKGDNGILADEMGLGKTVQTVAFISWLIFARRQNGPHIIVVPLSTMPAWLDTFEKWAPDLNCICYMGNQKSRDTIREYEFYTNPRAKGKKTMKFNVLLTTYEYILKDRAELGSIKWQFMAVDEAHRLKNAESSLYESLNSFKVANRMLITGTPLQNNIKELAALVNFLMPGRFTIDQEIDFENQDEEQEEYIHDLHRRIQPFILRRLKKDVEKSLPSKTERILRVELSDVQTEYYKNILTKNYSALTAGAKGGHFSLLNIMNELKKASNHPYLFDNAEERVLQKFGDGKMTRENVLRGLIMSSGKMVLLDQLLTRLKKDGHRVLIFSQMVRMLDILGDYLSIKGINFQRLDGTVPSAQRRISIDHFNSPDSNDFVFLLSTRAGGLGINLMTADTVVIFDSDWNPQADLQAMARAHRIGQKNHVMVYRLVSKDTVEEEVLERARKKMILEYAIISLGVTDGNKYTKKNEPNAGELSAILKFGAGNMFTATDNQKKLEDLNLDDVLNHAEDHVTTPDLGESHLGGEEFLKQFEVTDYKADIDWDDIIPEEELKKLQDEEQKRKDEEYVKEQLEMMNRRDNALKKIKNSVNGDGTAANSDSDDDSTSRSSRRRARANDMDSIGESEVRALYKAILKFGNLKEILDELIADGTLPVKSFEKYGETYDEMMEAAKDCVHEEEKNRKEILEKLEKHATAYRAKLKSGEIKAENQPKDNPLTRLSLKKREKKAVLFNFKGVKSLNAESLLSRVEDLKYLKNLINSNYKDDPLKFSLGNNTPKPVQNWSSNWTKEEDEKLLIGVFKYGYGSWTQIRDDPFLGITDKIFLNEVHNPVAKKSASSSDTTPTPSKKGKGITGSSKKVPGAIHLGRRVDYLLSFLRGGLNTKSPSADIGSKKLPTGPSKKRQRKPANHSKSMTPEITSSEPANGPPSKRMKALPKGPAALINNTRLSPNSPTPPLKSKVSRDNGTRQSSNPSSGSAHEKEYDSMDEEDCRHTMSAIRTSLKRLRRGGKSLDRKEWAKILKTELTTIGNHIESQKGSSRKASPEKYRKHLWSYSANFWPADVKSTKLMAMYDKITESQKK
SMILES,Percent Effect [1] [%],Percent Effect [2] [%],Percent Effect [3] [%],Percent Effect [4] [%],Percent Effect (Trypanosoma cruzi) [%],Percent Effect [5] [%],Percent Effect [6] [%],Percent Effect (Homo sapiens) [%],Percent Effect [7] [%],Percent Effect [8] [%],Percent Effect [9] [%]
Cn1cc(C2CCCN2C(=O)CCCOCc2ccccc2)cn1 (configuration not stated),-4.26,10.1,-1.48,-1.07,4.25,-1.9,7.62,2.8,0.493,3.8,-7.66
Cc1nnc(C(C)N2CCN(Cc3ccc(C#N)cc3)CC2)o1 (configuration not stated),-3.48,8.11,-6.14,9.9,-8.77,27.7,-5.22,5.6,0.493,3.7,0.608
O=C(CCn1cncn1)NC1(c2cccc(Br)c2)CCC1,-3.55,20.8,1.67,13.7,3.44,1.38,10.5,-1.82,3.23,16.1,-9.17
CCCc1ncc(C(=O)N2CCOC(c3nc(C)n[nH]3)C2)s1 (configuration not stated),-2.75,-3.8,4.69,3.58,-6.46,7.1,5.66,11.7,1.04,-2.53,9.76
CCN1CCC2(CC1)CC(NC(=O)NC)c1cc(C)ccc12 (configuration not stated),-3.84,13.3,6.34,6.37,5.21,-56.5,10.9,-24.6,4.17,7.5,-5.82
Cc1ccccc1CNc1nc(O)cc(C2CC(=O)N(C)C2)n1 (configuration not stated),3.9,6.76,3.36,-2.99,-44.5,4.87,13.1,8.17,2.15,9.09,-10.8
Cc1noc(C)c1CCC(=O)N1CCN(CCn2cccn2)CC1,-5.39,21.9,-6.91,19.6,7.64,8.18,8.52,3.96,3.23,17.5,-5.67
Cc1cccc(CN(C)Cc2nc3c(cnn3C)c(=O)[nH]2)c1,-3.57,21.1,-0.412,-12.2,-5.51,-5.04,3.3,-2.73,8.37,23.5,-7.57
COc1ccnc(N2CCN(C(=O)c3csc(C(C)C)n3)CC2)n1,-7.52,10.8,-3.77,29.4,9.68,5.21,7.3,13,4.3,11.1,-11.3
COc1ccc(OCCCNC(=O)NCc2csc(C)n2)cc1,-3.63,16.2,2.75,-5.68,0.65,-4.62,7.54,20.4,8.91,15.8,-3.66
Cc1cnn(CC2CCCN2CCCc2nc3ccccc3o2)c1 (configuration not stated),-6.63,13.5,-13.1,10.9,4.18,-4.99,6.82,4.32,6.93,18.3,-7.36
c1ccc2c(N3CCCC3Cn3cccn3)ncnc2c1 (configuration not stated),-2.93,21.6,-4.33,6.84,2.88,2.77,10.2,50.9,6.93,28.1,-8.26
O=C(NCCCN1CCOCC1)Nc1cnc2cc(Cl)ccc2c1O,0.589,17.6,9.55,-8.53,-3.16,-5.34,12.8,31.9,0,1.3,-6.01
CCOc1ccccc1OC1CCN(C(=O)c2cc[nH]n2)CC1,-5.63,13.2,8.96,-2.66,-4.13,4.21,12.4,26.7,2.45,7.32,-7.55
CCN1CCCC1CN(CCN(C)C)S(=O)(=O)c1cccc(C#N)c1 (configuration not stated),-5.4,13.7,3.08,5.43,6.27,4.09,8.16,0.578,4.3,10,-4.67
O=C(NC[C@]12COC[C@H]1CN(Cc1nccs1)C2)c1ccccc1,-4.56,17.3,-62.1,6.67,3.34,-6.87,15.7,4.15,2.12,7.69,-9.52
c1nc2c(c(-c3ccsc3)n1)CCN(Cc1ccoc1)CC2,-1.1,-5.41,14.1,-1.76,-2.15,-1.67,5.83,12.5,-6.93,-3.66,-0.614
N#Cc1ccc(F)c(CN2CCCC2Cn2cccn2)c1 (configuration not stated),-4.03,-8.11,-4.51,13.8,1.39,-0.554,-0.359,4.22,4.95,1.22,4.66
CC(CNc1cncc(-n2cccn2)n1)N(C)c1ccccc1 (configuration not stated),-0.428,0,9.04,7.11,0.374,0.712,1.52,51.6,0.971,0,-6.86
Cn1ccc(C(=O)NC2CCC23CCN(C(=O)N2CCCC2)CC3)c1 (configuration not stated),-3.06,16.2,3.04,-9.67,3.42,-6.05,19.2,-7.3,6.49,15.4,1.18
c1coc(CN2C[C@H](OCC3CCOCC3)[C@H]3COC[C@H]32)c1,-3.71,8.11,6.46,-3.04,-3.23,-0.955,15.3,13.1,0,12.8,1.07
CCN(CC)C(=O)Nc1cc2c(cc1SC)OCCO2,-0.336,8.11,-6.12,9.01,3.71,27.5,3.47,-7.38,4.95,8.54,-6.4
